Hit rate of the full screen: of about 52,000 compounds, about 1,700 (3.3%) were called active. The list comes from a sample in which actives are over-represented; it also holds similar structures and randomly drawn compounds. Values without a mark were called inactive. No stated cut-off is given here; in the data, active means survival mostly below about 52% (no sharp cut-off); inactive means mostly above about 56%.
system: Wild type; test: growth inhibition of S. aureus wild type versus tarO mutant, primary screen, teichoic acid synthesis inhibitors, RN4220, OD600 (AID 463173); conditions: S. aureus RN4220 wild type/DeltatarO growth, OD600, 18 h, stronger effect = lower value, screened at 18.75 µg/mL (by protocol)

| SMILES | survival |
| --- | --- |
| CCOC(=O)c1cnc2c(C)cc(C)cc2c1Nc1cccc(C(=O)O)c1 | 23% (active) |
| Cc1cc(C)c(C#N)c(NC2CCCCC2)n1 | 92% |
| CCCC(C)C(=O)Nc1nnc(C(F)(F)F)s1 (stereo not given) | 100% |
| COc1ccc(C(=O)N(Cc2ccc(N(C)C)cc2)Cc2ccco2)cc1Cl | 81% |
| COc1ccc(NC(=O)c2c(NC(=O)COc3ccccc3)sc3c2CCC(C(C)(C)C)C3)cc1 (stereo not given) | 77% |
| O=C(Nc1c(C(=O)N2CCN(c3ccccc3F)CC2)oc2ccccc12)c1ccco1 | 69% |
| CCc1ccc(CNC(=O)C(C)n2ccc3cc(S(=O)(=O)N4CCCCCC4)ccc32)cc1 (stereo not given) | 75% |
| CCOC(=O)c1c(S(=O)(=O)NCC(=O)Nc2cccc(SC)c2)c(C)n(C)c1C | 70% |
| CCOc1ccc(-c2nc(Cn3c(=O)cc(C)c4c(C)nn(-c5ccc(C)cc5)c43)c(C)o2)cc1 | 87% |
| COc1ccc(C(=O)CC2(O)C(=O)N(Cc3ccccc3)c3ccc(Br)cc32)cc1 (stereo not given) | 57% |
| O=C1c2[nH]nc(-c3ccccc3O)c2C(c2ccccc2F)N1Cc1cccnc1 (stereo not given) | 94% |
| Cc1cccc(N2CCN(C(=O)c3cnn(-c4ccc(F)cc4F)c3C3CCN(C(=O)OC(C)(C)C)CC3)CC2)c1C | 99% |
| COc1cccc2sc(N3CCN(C(=O)CS(=O)(=O)c4ccc(Cl)cc4)CC3)nc12 | -6% (active) |
| COc1ccc(CCC(=O)NC2CC(=O)N(c3ccc(OC)cc3)C2)cc1 (stereo not given) | 79% |
| COc1cc(Cn2c(=O)sc3ccccc32)ccc1OCCC(C)C | -4% (active) |
| Cn1c(=O)sc2cc(NS(=O)(=O)c3ccc(C(C)(C)C)cc3)ccc21 | 73% |
| Cc1ccc(N(C)C(=O)c2noc3c2CCCCC3)cc1C | 73% |
| Cc1ccc(NC(=O)CSc2nc3ccccc3nc2N2CCOCC2)cc1 | 59% |
| Cc1ccc(-c2nn(CC(=O)NC3CCCCC3)c3c2cnc2ccccc23)cc1 | 75% |
| Fc1ccc(Nc2ncnc3onc(-c4ccc(Cl)cc4)c23)cc1Cl | 71% |
| Cc1cc(C)n(-c2nc3ccccc3nc2Nc2cccc(C)c2C)n1 | 7% (active) |
| COc1ccc(-c2noc(CN(C(=O)Cc3ccc(C)cc3)C(C)C)n2)cc1 | 5% (active) |
| COc1ccc(C2CC(=O)N(Cc3cccc(F)c3)c3ccccc3S2)cc1 (stereo not given) | 9% (active) |
| COc1ccc(COC(=O)c2[nH]c3c(c2C)C(=O)CC(c2ccc(OC)c(OC)c2)C3)cc1 (stereo not given) | 92% |
| COc1ccc(-c2nc3cc(C(C)C)ccc3o2)cc1NC(=O)COc1ccc(C)cc1C | 59% |

| SMILES | survival |
| --- | --- |
| Cc1csc2nc(COC(=O)c3cccc(NC(=O)c4cccc(Cl)c4)c3)cc(=O)n12 | -1% (active) |
| Fc1cccc(-c2cc3nc4c(c(NCCCN5CCOCC5)n3n2)CCCC4)c1 | 103% |
| Cc1ccc(-n2nnc(-c3nc(-c4cccs4)no3)c2N)cc1C | 100% |
| Cc1cc(S(=O)(=O)N(C)CCc2ccccc2)ccc1-n1cnnn1 | 99% |
| Cc1ccc(-n2ncc(C(=O)Nc3ccc4c(c3)OCCO4)c2C2CCN(C(=O)OC(C)(C)C)CC2)cc1C | 82% |
| O=C(NCc1ccncc1)C1CCN(S(=O)(=O)c2ccccc2)CC1 | 109% |
| COCCNC(=O)c1cnn(-c2cccc(C)c2)c1-n1cccc1 | 99% |
| Cn1nc(-c2ccc(N3CCCCC3)c(NC(=O)c3ccc(Cl)cc3)c2)c2ccccc2c1=O | 80% |
| COC(=O)c1cc2sc(C)cc2n1Cc1ccc(F)cc1Cl | 65% |
| Cc1ccc(Cl)cc1N1CCN(C(=O)c2ccc(NC(=O)c3nsc4ccccc34)cc2)CC1 | 1% (active) |
| CCC1CCCCN1C(=O)c1ccc2c(c1)N(Cc1cccc(Cl)c1)C(=O)c1ccccc1S2(=O)=O (stereo not given) | 73% |
| CCOc1ccc(C(=O)NCC(c2ccco2)S(=O)(=O)c2ccc(C)cc2)cc1 (stereo not given) | 85% |
| COc1ccc(CN(CCN)C2CC(C)N(C)CC2C)cc1 (stereo not given) | 105% |
| CCOC(=O)c1c(-c2ccc(C)cc2)csc1NC(=O)c1nc(SCC)ncc1Cl | 78% |
| COc1ccc2c(CNCc3cccs3)c(C(=O)O)n(Cc3ccccc3F)c2c1 | 89% |
| COc1ccc(NC(=O)CSc2nnc(NC(=O)NC3CCCCC3)s2)cc1OC | 65% |
| COC(=O)c1ccccc1NC(=O)COC(=O)c1ccco1 | 108% |
| CN(C)c1ccc(CNC(=O)C2CCN(c3nc4ccccc4[nH]3)CC2)cc1 | 45% |
| CCOc1cccc(C(=O)N(Cc2ccc(C)o2)C2CCS(=O)(=O)C2)c1 (stereo not given) | 90% |
| Cc1ccc2c(c1)N(C(=O)Nc1cccc(C)c1C)CCO2 | 89% |
| O=S(=O)(c1ccc2nc(N3CCN(c4ccccc4)CC3)ccc2c1)N1CCCCC1 | 1% (active) |
| COc1cccc(N2CCN(C(=O)c3cnc4c(-c5ccc(F)cc5)c(C)nn4c3C)CC2)c1 | -6% (active) |
| COc1ccc(CCNC(=O)c2cc(-c3ccc(C)cc3)nc3n[nH]c(-c4ccc(F)cc4)c23)cc1OC | 136% |
| Cc1ccc(NC(=O)Cn2c(=O)ccc3cc(S(=O)(=O)N4CCCC4)ccc32)cc1C | 88% |
| O=C1CC(c2ccccc2)Cc2[nH]c(=O)c(C(=O)Nc3cccc(F)c3)cc21 (stereo not given) | 85% |

| SMILES | survival |
| --- | --- |
| CCCCCOc1ccc(Cn2c(=O)oc3ccccc32)cc1 | 120% |
| Cc1cccc(OCCCn2c(CCNC(=O)C3CCCCC3)nc3ccccc32)c1 | 34% |
| O=S(=O)(c1ccccc1)c1nc(-c2ccccc2F)oc1N1CCOCC1 | 77% |
| N#C/C(=C/c1ccc(O)cc1)c1nc(-c2ccc(-c3ccccc3)cc2)cs1 | 0% (active) |
| COc1ccc(S(=O)(=O)NCCc2cn3ccsc3n2)cc1OC | -3% (active) |
| CCC(=O)N1c2ccc(S(=O)(=O)CCC(=O)Nc3ccc(Br)c(C)c3)cc2CC1C (stereo not given) | 87% |
| Cc1cccc(Cn2c(CNS(=O)(=O)c3ccc(C(C)C)cc3)nc3cccnc32)c1 | 78% |
| Cc1nn(-c2ccccc2)c2sc(C(=O)Nc3ccc(Cl)cc3Cl)cc12 | 72% |
| COc1cccc(-c2nnc3sc(CN4CCCCC4)cn23)c1 | 68% |
| Cc1ccc2c(c1)-c1c(c(C(=O)NCCc3ccccc3)nn1C)CS2 | 10% (active) |
| O=C(NC1CCCC1)c1ccc(CSc2nc3cccnc3n2Cc2ccc(F)cc2)cc1 | 45% |
| CCOc1ccc(NC(=O)CN2CCSc3ccc(S(=O)(=O)N4CCCC4)cc32)cc1 | 67% |
| CCS(=O)(=O)N1CC(=O)N(c2cc(C)ccc2C)C(C)(C(=O)NC2CCCCC2)C1 (stereo not given) | 59% |
| Cc1ccc(CSCC(=O)N2CCN(c3ccccc3F)CC2)cc1 | 45% |
| CCSc1nc2ccccc2c(OCc2cc(C(=O)OC)ccc2OC)c1C(=O)OC | -15% (active) |
| O=[N+]([O-])c1cc(-c2nc(-c3ccccc3)no2)ccc1NCC1CCCO1 (stereo not given) | 86% |
| CCOc1cc(C(=O)NCCc2csc3nc(-c4ccccc4F)nn23)cc(OCC)c1OCC | 87% |
| Clc1cccc(C2=NC(c3cccs3)=Nc3ccc(Br)cc3N2)c1 | 79% |
| Cc1cc(C(=O)NCc2ccccc2C)c2c(C)nn(-c3cccc(F)c3)c2n1 | 76% |
| COc1ccccc1CNC(=O)CCn1cnc2ccccc2c1=O | -6% (active) |
| O=C(c1ccccc1)N1CCCC(c2nc3c(nnn3Cc3ccc(F)cc3F)c(=O)[nH]2)C1 (stereo not given) | 104% |
| CCN(CC)C(=O)c1cc(-c2ccc(Cl)cc2)on1 | 51% |
| CCn1cc(C(=O)N2CCN(c3cc(Cl)ccc3C)CC2)c(=O)c2cc(S(=O)(=O)N3CCOCC3)ccc21 | 86% |
| O=C(/C=C/c1ccccc1)N1CCN(CCN2C(=O)C3C4C=CC(C4)C3C2=O)CC1 (stereo not given) | 124% |
| Cc1ccc(S(=O)(=O)Nc2nc3n(n2)C(c2ccc(Cl)cc2)C=C(c2ccccc2)N3)cc1 (stereo not given) | -4% (active) |

| SMILES | survival |
| --- | --- |
| O=C(NCCO)C(=O)NCC(c1ccc2c(c1)OCO2)N1CCOCC1 (stereo not given) | 59% |
| COCCNC(=O)Cn1cc(/C=C(\C#N)C(N)=O)c2ccccc21 | 114% |
| COc1ccccc1N=C1SC(C(=O)Nc2ccccc2OC)CC(=O)N1C (stereo not given) | 73% |
| CCCSc1nc2sc3c(c2c(=O)n1-c1ccc(C)cc1)CCCC3 | 5% (active) |
| CCOc1ccccc1N(C)C(=O)c1cc2c(s1)-c1ccccc1OC2 | 13% (active) |
| COc1ccccc1C(=O)NC1(C(F)(F)F)C(=O)NC(C)=C1C#N (stereo not given) | 90% |
| O=C1C2c3ccccc3CCN2C(=O)CN1CCc1ccccc1 (stereo not given) | 121% |
| COc1ccccc1-c1c(C)nn2c(-c3ccccc3)cc(-c3ccccc3)nc12 | 77% |
| Clc1cccc(N2CCN(c3ncnc4c3nc3n4CCCC3)CC2)c1 | 117% |
| COc1cc(NS(=O)(=O)c2ccc3c(c2)CCN3S(C)(=O)=O)cc(OC)c1 | 73% |
| COc1ccc(CNc2nc(-c3ccc(Cl)cc3)cc(C(F)(F)F)n2)cc1 | -4% (active) |
| CC(C)(C)OC(=O)N1CCC(c2nnc(SCc3ccccc3F)o2)CC1 | 73% |
| CCOC(=O)c1cc(-c2ccccc2)n(CCC(=O)NCCc2cccc(C)c2)c1C | 49% |
| CCOC(=O)C(C)NC(=O)c1c(C)oc2ncn(CC(C)C)c(=O)c12 (stereo not given) | 72% |
| CCCCOc1ccc(C(=O)Nc2sc3c(c2C(=O)OCC)CCCCC3)cc1 | 38% |
| Cc1ccc2nc(COc3ccccc3NC(=O)c3ccccc3F)cc(=O)n2c1 | 80% |
| Cc1ccc(S(=O)(=O)Cc2nc(-c3ccc(C(=O)NCCCOC(C)C)cc3)oc2C)cc1 | 75% |
| COc1ccc(C)c(N2C(=O)CC(N3CCN(c4ccc(F)cc4)CC3)C2=O)c1 (stereo not given) | 109% |
| COc1ccccc1C(=O)Nc1c(C(=O)c2ccccc2)oc2ccccc12 | -3% (active) |
| COc1ccccc1OCCn1c(C(C)Oc2ccccc2)nc2ccccc21 (stereo not given) | 76% |
| CC(C)(C)OC(=O)N1CCC(c2c(C(=O)NCc3ccco3)cnn2-c2ccccc2)CC1 | 75% |
| COc1ccc(-c2nc3ccccc3o2)cc1NC(=O)C(C)(C)Oc1ccc(Br)cc1 | 0% (active) |
| Cc1ccccc1Nc1c(-c2cccc(Cl)c2)nc2ncccn12 | 83% |
| O=C(CSc1nc(=O)[nH]c2c1CCCC2)NCc1ccccc1Cl | 135% |
| Cc1ccc(C)c(N2CCN(c3nc4ccccc4c4nc(-c5cccnc5)nn34)CC2)c1 | 82% |

Source: PubChem BioAssay AID463173 (ICCB-Longwood Screening Facility, Harvard Medical School, 2010)
